Tb PYK inh: inhibitors of Trypanosoma brucei pyruvate kinase. Q57TT1. hit rate 0.12% among 410,000. TbPYK enzyme, Kinase-Glo Plus ATP luminescence, 45 min. Potency, µM (top dose mostly 76.8 µM), hits mostly inhibitors; note: nearly all actives have a fitted effect of over 50% in size
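Luminescent Kinase-Glo Plus end-point after 45 min room-temperature reaction of T. brucei pyruvate kinase started with 130 uM ADP (final). Buffer TEA 50 mM pH 7.2 with KCl, MgCl2, BSA, Tween-20; titration-based qHTS with fitted concentration-effect curves.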
LmPK inh: blocks Leishmania mexicana pyruvate kinase activity; hit rate 0.37% among 290,000; Q27686; AID 1721; purified LmPK, Kinase-Glo ATP luminescence, 1 h; Potency, µM (highest dose often 57.5 µM), actives largely listed as inhibitors
Target sequence (Q27686 whole entry, looked up): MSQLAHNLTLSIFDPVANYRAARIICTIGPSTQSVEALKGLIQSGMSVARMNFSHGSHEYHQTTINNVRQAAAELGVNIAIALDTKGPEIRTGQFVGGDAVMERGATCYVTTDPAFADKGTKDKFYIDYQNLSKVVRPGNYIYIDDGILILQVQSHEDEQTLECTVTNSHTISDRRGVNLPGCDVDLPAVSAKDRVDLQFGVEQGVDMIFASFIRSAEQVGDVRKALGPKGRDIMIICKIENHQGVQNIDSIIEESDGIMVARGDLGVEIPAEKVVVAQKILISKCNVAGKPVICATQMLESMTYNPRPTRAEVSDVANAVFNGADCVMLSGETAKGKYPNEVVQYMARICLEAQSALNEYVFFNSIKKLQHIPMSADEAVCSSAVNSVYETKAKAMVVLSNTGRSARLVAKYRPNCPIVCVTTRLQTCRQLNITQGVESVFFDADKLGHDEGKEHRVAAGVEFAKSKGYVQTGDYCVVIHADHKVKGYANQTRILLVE
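0.1 nM LmPK, 0.5 mM PEP, 0.1 mM ADP; 50 mM imidazole pH 7.2, 7 mM MgCl2, 50 mM KCl; 1 h RT. Kinase-Glo luminescence readout, normalized to no-enzyme (full inhibition) and uninhibited wells.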
CHX counter: counter-screen for Shiga toxin inhibitors: cycloheximide protein synthesis inhibition; cell reporter, cycloheximide protein synthesis inhibition counterscreen; max response, %; hit rate 12% among 300,000; AID 2314; in the data active = max response mostly above about 13%, no sharp cut-off; inactive = mostly below about 14%; note: read at 38.3 µM for the half of the compounds with a filed dose
Shiga toxin inh: blocks Shiga toxin action in Vero cells; Vero cells, Shiga toxin protein synthesis inhibition reporter; AID 2315; inhibition, % at 38.7 µM; hit rate 9.2% among 290,000; in the data active = inhibition mostly above about 28%, no sharp cut-off; inactive = mostly below about 43%
FBPA Giardia inh: Giardia lamblia aldolase inhibition; A8B2U2; AID 2451; purified Giardia FBPA; Potency, µM (doses to about 59.6 µM), usual class: inhibitors; hit rate 0.71% among 290,000; note: nearly all actives have a fitted effect of over 55% in size
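40 nM FBPA preincubated 10 min at RT with compound (up to 57.5 uM final), then substrate plus GAPDH/TPI/NAD/arsenate coupling and diaphorase/resazurin added. Fluorescence read after 20 min at RT, 525/598 nm.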
RE007 growth inh: less growth of the S. pombe RE007 Vpr strain; Potency, µM (titrated, usually from 92.2 µM), hits mostly inhibitors; S. pombe RE007 Vpr strain, BacTiter-Glo ATP luminescence, 24 h; hit rate 0.21% among 360,000; AID 651644; active = well fitted falling curve with a large enough effect; inconclusive = small, poorly fitted or top-dose-only effect; inactive = no such curve, though single readings can be large or run the other way; note: nearly all actives have a fitted effect of over 50% in size
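Fission yeast RE007 carrying one integrated HIV-1 vpr copy, seeded at OD 0.01 in PMG+AL medium with 23 nL pinned compound. Grown 24 h at 30 degrees; viability read by BacTiter-Glo luminescence after 5 min.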
Large screens that a line does not name were inactive. The full list was thinned out, with hits kept by preference. Unless noted, calls come from the whole dose curve; as a rule, active = well fitted curve in the direction sought with a large enough effect; inconclusive = small, poorly fitted or top-dose-only effect, or another doubt; inactive = no such curve, though single readings can be large; an effect the other way counts as inactive or inconclusive.

Fc1ccc(-c2nnn(Cc3nc4ccccc4s3)n2)cc1	CHX counter 12, RE007 growth inh inconclusive
Cc1cc(S(=O)(=O)n2ccnc2C(C)C)cc([N+](=O)[O-])c1C	none (no result: LmPK inh, CHX counter, Shiga toxin inh, FBPA Giardia inh, RE007 growth inh)
Cc1ncoc1C(=O)Nc1cccc(Cl)c1C	CHX counter 16
CCC1CN(C(=O)N2CCC(C(=O)NCCCc3ccccc3)CC2)c2ccccc2O1 (configuration not stated)	none (no result: LmPK inh, CHX counter, Shiga toxin inh, FBPA Giardia inh, RE007 growth inh)
Nc1c(C(=O)NC2CCCCC2)nsc1C(=O)OCC(=O)NC1CCCCC1	none
Cc1ccnc2c1ccc1ccccc12	CHX counter 16
Cc1c(-c2nsc(NC(=O)c3cccs3)n2)nnn1-c1ccc(F)cc1	none (no result: LmPK inh, CHX counter, Shiga toxin inh, FBPA Giardia inh, RE007 growth inh)
CCOc1ccccc1O[C@@H](c1ccccc1)[C@@H]1CNCCO1	none (no result: LmPK inh, CHX counter, Shiga toxin inh, RE007 growth inh)
COc1ccc(Nc2cc3n(c(=O)n2)CCc2cc(OC)c(OC)cc2-3)cc1	none
CN(C)C(=O)Oc1ccc(C(=O)c2ccccc2)cc1	CHX counter 40, Shiga toxin inh 42
CCc1ccc(Nc2cnn(-c3nc4ccccc4s3)c(=O)c2Cl)cc1	CHX counter 71, Shiga toxin inh 84
O=C1CN(c2nc(-c3cccs3)nc3sc4c(c23)CCCC4)CCN1	Tb PYK inh inconclusive, CHX counter 35, Shiga toxin inh 58
COc1ccc(CNS(=O)(=O)c2cc3c(cc2C)n(C)c(=O)c(=O)n3C)cc1	none (no result: LmPK inh, CHX counter, Shiga toxin inh, FBPA Giardia inh, RE007 growth inh)
c1ccc2nc(-c3ccncc3)ccc2c1	CHX counter 34, Shiga toxin inh 84
COc1ccccc1N1Cc2ccc(OC)c(OC)c2C1=O	none
CCOC(=O)/C(C#N)=C/c1cc2cc(C)c(C)cc2nc1Cl	none
CCc1c(C)sc2c1CCN(C(=O)Nc1cc(Cl)c(OC)cc1OC)C2c1ccccc1 (configuration not stated)	none (no result: LmPK inh, CHX counter, Shiga toxin inh, FBPA Giardia inh, RE007 growth inh)
Cc1c(C(=O)OCCOc2ccccc2)[nH]c2c1C(=O)CC(c1ccccc1Cl)C2 (configuration not stated)	none (no result: LmPK inh, CHX counter, Shiga toxin inh, FBPA Giardia inh, RE007 growth inh)
Cc1ccc(/C=N/NC(=O)c2ccc3nc[nH]c3c2)s1	none
CC(=O)c1ccc(S(=O)(=O)N(Cc2cc3cc4c(cc3[nH]c2=O)OCCO4)CC2CCCO2)cc1 (configuration not stated)	CHX counter 37, Shiga toxin inh 93
CCOc1ccc2nc(N3C(=O)/C(=C/c4ccccc4)NC3=S)sc2c1	CHX counter 27, Shiga toxin inh 177
O=C(NCCC1=CCCCC1)c1cc(COc2ccc(F)cc2Cl)on1	none (no result: FBPA Giardia inh)
CCOc1cc(/C=C/c2nc3ccccc3c(=O)[nH]2)ccc1O	CHX counter 45, Shiga toxin inh 50, FBPA Giardia inh inconclusive
COc1ccc(OC)c(NC(=O)CN2C(=O)CC(C)Sc3ccccc32)c1 (configuration not stated)	none (no result: LmPK inh, CHX counter, Shiga toxin inh, FBPA Giardia inh, RE007 growth inh)
CCOC(=O)NCCOC(=O)Nc1ccc(Cl)cc1	none
COc1ccc(NC(=O)CN(C)C(=O)c2cc3c(s2)CCC(C)C3)cc1 (configuration not stated)	CHX counter 14 (no result: FBPA Giardia inh)
CCCOC(=O)Nc1ccc(N2CCCCC2)cc1	CHX counter 34, Shiga toxin inh 56
Cc1ccc(Nc2nc(-c3cccs3)cs2)nc1	CHX counter 30.6, RE007 growth inh inconclusive
Cc1cccc(C)c1OCc1nc2c3cnn(-c4cccc(F)c4)c3ncn2n1	none (no result: LmPK inh, CHX counter, Shiga toxin inh, FBPA Giardia inh, RE007 growth inh)
CSc1ccc(-c2cccc([N+](=O)[O-])c2)nn1	CHX counter 27.4, Shiga toxin inh 79.4
CC(C)NC(=O)c1cnc(N2CCN(c3ccccn3)CC2)c2ccccc12	none
COc1ccc(NC(=O)Nc2cccs2)cn1	CHX counter 9.5
COc1ccc(Cl)cc1NC(=O)CSc1ccc(-c2sc(C)nc2C)nn1	none (no result: LmPK inh, CHX counter, Shiga toxin inh, FBPA Giardia inh, RE007 growth inh)
CC1=C(C(=O)NCc2cccc(Br)c2)C2(CCCCC2)OC1=O	none (no result: LmPK inh, CHX counter, Shiga toxin inh, FBPA Giardia inh, RE007 growth inh)
COC1=CC(=O)OC(/C=C/c2ccccc2)C1 (configuration not stated)	CHX counter 23.0, Shiga toxin inh 46.6
COc1ccc(-c2nc3c(c4c2C[C@H](c2ccccc2)OC4)CN(S(=O)(=O)c2ccc(C)cc2)CC3)c(C)c1	none (no result: Tb PYK inh, CHX counter, Shiga toxin inh, RE007 growth inh)
Cc1ccc(-c2noc(C3CCCN(C(=O)c4ccccc4Br)C3)n2)o1 (configuration not stated)	CHX counter 28, Shiga toxin inh 71
COc1ccc(C(=O)NC2CCSc3ccccc32)cc1F (configuration not stated)	CHX counter 13
COCc1nnc(NC(=O)c2cccc(NC(=O)C(C)C)c2)s1	CHX counter 14, Shiga toxin inh 27
O=C(CSc1nc2c(oc3ccccc32)c(=O)n1Cc1ccco1)Nc1ccccc1Cl	none (no result: LmPK inh, CHX counter, Shiga toxin inh, FBPA Giardia inh, RE007 growth inh)
CCC[C@@H]1O[C@@H]2C[C@@H]3[C@H]4CCC5=CC(=O)C=C[C@@]5(C)[C@H]4[C@H](O)C[C@@]3(C)[C@@]2(C(=O)CO)O1	none (no result: LmPK inh, CHX counter, Shiga toxin inh, RE007 growth inh)
COCCCn1nnnc1SCC(=O)Nc1ccc2c(c1)OCCO2	none
CCCCC(=O)Nc1ccc(NC(=O)c2ccc3c(c2)OCO3)cc1OC	none
Cc1cccc(C2=N/C(=C\c3cccs3)C(=O)O2)c1	none
